Bioassay records as filed in PubChem.
Pol kappa inh-1: inhibitors of human DNA polymerase kappa; Q9UBT6; purified Pol kappa, fluorescent DNA synthesis assay, 10 min; Potency, µM (series often up to 107 µM), most hits filed as inhibitors; 0.53% of 400,000 active; AID 588579
Target sequence (Q9UBT6 whole entry, looked up): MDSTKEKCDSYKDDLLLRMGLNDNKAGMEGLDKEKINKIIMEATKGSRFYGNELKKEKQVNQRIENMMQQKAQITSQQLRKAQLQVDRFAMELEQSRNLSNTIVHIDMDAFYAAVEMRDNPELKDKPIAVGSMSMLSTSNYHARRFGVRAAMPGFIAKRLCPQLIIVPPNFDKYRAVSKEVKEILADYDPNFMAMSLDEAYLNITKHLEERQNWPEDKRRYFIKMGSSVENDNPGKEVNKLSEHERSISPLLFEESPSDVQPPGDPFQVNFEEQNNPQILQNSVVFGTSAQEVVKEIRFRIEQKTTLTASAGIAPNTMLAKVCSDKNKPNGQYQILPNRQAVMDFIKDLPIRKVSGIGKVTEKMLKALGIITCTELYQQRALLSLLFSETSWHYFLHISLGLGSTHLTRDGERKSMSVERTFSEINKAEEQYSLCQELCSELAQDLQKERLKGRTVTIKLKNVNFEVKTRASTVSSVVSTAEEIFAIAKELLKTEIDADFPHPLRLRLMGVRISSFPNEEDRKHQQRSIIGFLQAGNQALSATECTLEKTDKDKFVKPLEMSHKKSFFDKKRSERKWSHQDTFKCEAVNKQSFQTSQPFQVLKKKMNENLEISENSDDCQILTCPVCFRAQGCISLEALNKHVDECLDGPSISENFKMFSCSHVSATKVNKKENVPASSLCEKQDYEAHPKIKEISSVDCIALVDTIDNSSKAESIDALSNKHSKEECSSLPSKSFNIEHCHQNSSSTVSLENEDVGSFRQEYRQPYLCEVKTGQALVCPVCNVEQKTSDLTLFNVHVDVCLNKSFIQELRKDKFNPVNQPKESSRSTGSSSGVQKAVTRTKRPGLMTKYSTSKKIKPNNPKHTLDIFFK
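Pol kappa 10 nM + cpd, 15 min RT; start w/ substrate 50 nM final; fluorescence kinetic read, 0 and 10 min. Neg ctrl: buffer, no enzyme.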
WRN helicase inh: WRN helicase (human) inhibition | Q14191 | WRN helicase unwinding, fluorescent forked duplex, kinetic | Potency, µM (series often up to 114 µM), most hits filed as inhibitors | 0.46% of 360,000 active; further: nearly all actives have a fitted effect of over 55% in size
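Enzyme (20 nM final) and test compound sit together 15 min at room temperature before substrate addition. Substrate is a single-forked duplex oligonucleotide (100 nM) labelled with fluorophore and quencher, with 2 mM ATP; helicase unwinding raises red fluorescence, read kinetically.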
Pol eta inh-1: inhibitors of human DNA polymerase eta; recombinant Pol eta, fluorescent DNA replication assay; 1.2% of 390,000 active; Q9Y253; AID 588591; Potency, µM (highest dose often 114 µM), actives largely listed as inhibitors
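Pol eta at 10 nM preincubated with compounds 15 min at room temperature; reaction started with fluorescent substrate (50 nM final) and read kinetically at 0 and 10 min.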
Pol beta inh: inhibitors of human DNA polymerase beta; P06746; Pol beta primer extension/strand displacement, fluorescence kinetic; Potency, µM (series often up to 114 µM), hits mostly inhibitors; 1.3% of 340,000 active; AID 485314
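Preincubation: enzyme (10 nM) with compound, 15 min, RT. Reaction: substrate added to 50 nM final. Reads: 0 and 10 min. Analysis: normalized, Hill fit.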
FEN1 inhibitor: inhibitors of human flap endonuclease 1; P39748; Recombinant FEN1 flap cleavage, fluorescence, 15 min; Potency, µM (titrated, usually from 114 µM), most hits filed as inhibitors; 0.35% of 390,000 active; further: nearly all actives have a fitted effect of over 65% in size
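FEN1 at 10 nM, compound pretreatment for 15 min (room temperature), 50 nM final substrate to initiate; endpoint reads at 0 and 15 min; DMSO-only plates used as vehicle background.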
POLI inh: DNA polymerase iota (human) inhibition; Potency, µM (highest dose often 115 µM), actives largely listed as inhibitors; Pol iota fluorescent replication assay, 10 min; AID 588590; Q9UNA4; 1% of 390,000 active
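Pol iota at 10 nM preincubated 15 min with compounds at room temperature; reaction started with fluorescent substrate, 50 nM final. Fluorescence read kinetically at 0 and 10 min; buffer-only wells as negative control.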
GALK inh confirm: galactokinase (human) inhibition, confirmation; shares compounds with Pol eta inh-1; purified GALK, Kinase-Glo ATP depletion luminescence; Potency, µM (series often up to 115 µM), most hits filed as inhibitors; 70% of 150 active
Redox cycling: counter-screen for GALK inhibitors: redox cycling H2O2 generation; shares compounds with Pol eta inh-1; Phenol red-HRP H2O2 redox cycling, absorbance 600 nm; Potency, µM (series often up to 115 µM), usual class: inhibitors; 40% of 150 active; AID 2035
HEK293 tox: reduces HEK-293 cell viability in GALK counter-screen | shares compounds with Pol eta inh-1 | HEK-293 viability, ATP luminescence (CellTiter-Glo), 24/48 h | Potency, µM (doses to about 46.1 µM), hits mostly inhibitors | 10% of 170 active
Pol kappa inh-2: Pol kappa (human) inhibition, cherry-pick confirmation | Potency, µM, hits mostly inhibitors | 76% of 920 active | shares compounds with Pol eta inh-1 | purified Pol-kappa, fluorescent strand-displacement substrate | AID 720501
Pol eta inh-2: Pol eta (human) inhibition, cherry-pick confirmation; AID 720502; Pol eta primer extension, TAMRA/BHQ fluorescence, 10 min; Potency, µM, actives largely listed as inhibitors; 64% of 2,600 active; shares compounds with Pol eta inh-1
A number is an active result; . = inactive; ? = inconclusive; / = no result given; [ ] = remark or other dose. Only some compounds are listed: those with a hit (about 2.4% of all), similar ones and a draw of the others. The call rests on the fitted dose curve; in most records, active means well fitted curve in the direction sought with a large enough effect; inconclusive means small, poorly fitted or top-dose-only effect, or another doubt; inactive means no such curve, though single readings can be large; an effect the other way counts as inactive or inconclusive.

SMILES	Pol kappa inh-1	WRN helicase inh	Pol eta inh-1	Pol beta inh	FEN1 inhibitor	POLI inh	Pol eta inh-2	others
COc1ccc(SN=C2C(C)=CC(=O)C=C2C)cc1	.	.	.	.	.	.	/
CCc1ccc(S(=O)(=O)Nc2ccc(-c3nc4cccnc4s3)cc2)s1	.	.	.	.	.	.	/
COc1ccc(C2=Nn3c(nnc3-c3ccccc3C(F)(F)F)SC2)cc1OC1CCOC1 (centres undefined)	?	/	.	/	.	.	/	Pol kappa inh-2=4.74
COc1ccc(OC)c(CNC(=O)c2ccc(Sc3ccc(Cl)cc3)c(NC(C)=O)c2)c1	.	/	.	.	.	?	/
O=C(Nc1sc2c(c1C(=O)O)CCC2)C(=O)N1CCOCC1	.	.	20µM	?	.	?	?
CSc1ccccc1NC(=O)c1cc2ncc(Br)cn2n1	?	.	44.7µM	?	.	.	?
COc1ccc(C(O)P(=O)(OC(C)C)OC(C)C)cc1OC (centres undefined)	.	.	.	.	.	.	/
O=C(COc1ccc(S(=O)(=O)NC2CCCC2)cc1)NCC1CCCO1 (centres undefined)	.	.	.	.	.	.	/
Cc1ccc(NCc2ccccc2OCc2ccccc2F)cc1	.	.	.	.	.	.	/
COc1ccc([C@]23Cc4c(ccc5ccccc45)C(O2)C2=C(CC4(CCCCC4)OC2=O)O3)cc1	/	/	/	.[22.9 µM]	/	/	/
COc1cc(-c2cc(=O)c3c(O)c(OC)c(OC)cc3o2)cc(OC)c1O	79µM	?	22µM	28µM	.	?	67
C=CCN(CC=C)CCOc1cccc(Oc2ccccc2)c1	.	.	.	.	.	.	/
CCOc1ccc(-c2nnc(SCC(=O)Nc3cc(C)ccc3OC)o2)cc1	.	/	.	?	.	.	/
O=C(Cc1ccc(Cl)cc1)N/N=C/c1c(Cl)cccc1Cl	.	.	.	.	.	?	/
Cc1ccc(C(=O)OCC(=O)c2ccc(CC(=O)N3CCOCC3)s2)cc1C	79µM	.[11.6 µM]	13µM	/	.	22µM	?
O=C(CN1C(=O)c2ccccc2C1=O)Nc1sc2c(c1C(=O)NCc1ccco1)CCCC2	.	.	?	.	.	?	/
O=C(O)c1cc(N/N=C2/CC(c3ccccc3)Oc3ccccc32)ccc1Cl (centres undefined)	?	?	20µM	40µM	.	?	60
COCc1ccc(CN2CCC(C(=O)Nc3cccc(-c4cscn4)c3)CC2)o1	.	.	.	.	.	.	/
CCOc1cc(/C=C(\C(=O)O)c2ccc(S(=O)(=O)N3CCCC3)s2)ccc1OC	.	.	.	/	.	.	/
O=C1NC(=Nc2ccc(O)cc2)S/C1=C/c1ccco1	.	.	.	?	.	.	/
O=c1oc(-c2ccc(O)c(O)c2)cc2cc(O)cc(O)c12	?	50.1µM	10µM	/	35.5µM	28.2µM	53.6	Pol kappa inh-2=?
CC(C(=O)NC1C(=O)N2C(C(=O)O)=C(CSc3nnnn3C)CSC12)n1cc(Br)cn1 (centres undefined)	?	.	32µM	18µM	.	?	?
O=C(Cn1c(=O)ccn(Cc2ccccc2)c1=O)Nc1cccc(S(=O)(=O)N2CCOCC2)c1	.	.	.	/	.	.	/
O=C1/C(=C/c2ccncc2)CCC/C1=C\c1ccncc1	.	?	45µM	.	.	10µM	?
CCN(CC)c1ccc(C(=O)NNC(=O)CCNC(=O)c2ccccc2)cc1	.	.	.	/	.	.	/
SMILES	Pol kappa inh-1	WRN helicase inh	Pol eta inh-1	Pol beta inh	FEN1 inhibitor	POLI inh	Pol eta inh-2	others
COCCN1CC(CNC(=O)c2cc(COc3ccccc3SC)on2)CC1=O (centres undefined)	.	.	.	.	.	.	/
CCOc1ccc(CCNC(=O)C2CC(C)=CCC2C(=O)O)cc1OCC (centres undefined)	.	.[11.6 µM]	28µM	25µM	.	?	54
Cc1ccc(NC(=O)CN(C)S(=O)(=O)c2ccc3[nH]c(=O)oc3c2)c(C)c1	.	.[11.6 µM]	79µM	?	.	.	27
COC(=O)Cc1cc(C)cc2c(=O)cc(-c3ccoc3)oc12	.	?	50.1µM	/	.	?	?
O=C(C1CCN(S(=O)(=O)Cc2ccccc2)CC1)N1CCN(c2ncccn2)CC1	.	.	.	.	.	.	/
N#C/C(=C\c1coc2ccc(O)cc2c1=O)C(=O)Nc1nc2ccccc2s1	2.82µM	56.2µM	3.55µM	?	?	?	/	GALK inh confirm=33.5µM;Redox cycling=.;HEK293 tox=?
CC(=O)NCC(=O)OCC(=O)c1ccc(C)cc1	.	.	.	.	.	.	/
Cc1ccc(/C=c2\sc3nc(-c4cccnc4)nn3c2=O)cc1	.	?	10µM	?	.	?	?
O=C(N/N=C/c1ccc(O)c(O)c1)c1ccc(-n2cnnn2)cc1	79µM	.[11.6 µM]	22µM	/	.	45µM	?
O=S(=O)(NCc1cccs1)c1ccc(Br)s1	/	/	/	.	/	/	/	GALK inh confirm=.;Redox cycling=.;HEK293 tox=.
COC(=O)c1ccccc1NC(=O)CSCC(=O)Nc1ccccc1	.	.	.	.	.	.	/
CC(=O)Nc1ccc2nc3c(=O)n(C)c(=O)n(C)c3nc2c1	?	10µM	35.5µM	?	?	10µM	84.9
Cc1cc(C)n(-c2nc3ccccc3s2)n1	.	.	.	.	.	.	/
CC(=O)c1sc2nc(CSc3nncn3C)[nH]c(=O)c2c1C	.	.	.	.	.	?	/
O=C(Nc1nnc(S(=O)(=O)N2CCCc3ccccc32)s1)c1ccccc1Br	.	/	79µM	.	.	.	?	Pol kappa inh-2=?
COC(=O)N1CCCc2cc(S(=O)(=O)N3CCN(c4ccccc4)CC3)ccc21	.	/	.	.	.	.	/
CCCSC1=N/C(=C\c2ccc([N+](=O)[O-])o2)C(=O)S1	20µM	22µM	?	2.8µM	35µM	?	76
Cc1c2ccccc2cc[n+]1C	.	/	/	/	.	.	/
Cc1snc(S(=O)(=O)/C(C#N)=N/Nc2ccc(C(F)(F)F)cc2)c1C#N	.	.	.	.	.	.	/	GALK inh confirm=38µM;Redox cycling=.;HEK293 tox=.
Cc1ccc(NC(=O)Nc2ccc(S(N)(=O)=O)cc2)cc1	.	.	.	.	.	.	/
